Data published in PubChem BioAssay.

Experiment: small molecules captured by biotinylated probe aFGF10 – biochemical, small-molecule microarray, fluorescence 635/667, stem cell growth factor project, primary screen (AID 1071);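 note: score merges 667 nm spot intensity and signal to noise from triplicate slides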
Conditions: higher = more signal

SMILES | composite z-score
C[C@@H]1CCC2C(=O)N(Cc3ccccc3)C[C@@H](O)CN2[C@H]1c1ccc(Br)cc1 (stereo not given in full) | 0.84
CCOC(=O)CCN1C(=O)[C@H]2[C@H]3[C@H](O)[C@H](O)CC(=O)[C@H]3CC[C@H]2C1=O | 0.389
C#CCCCON=C1C[C@@H](O)[C@@H](O)[C@@H]2[C@@H]3C(=O)N(CCC(=O)OCC)C(=O)[C@@H]3CC[C@@H]12 | -0.0007
O=C1[C@H]2[C@H]3[C@H](O)[C@H](O)CC(=NOCc4ccccc4)[C@H]3CC[C@H]2C(=O)N1C[C@@H]1CCCO1 | 0.717
C#CCCCON=C1C[C@@H](O)[C@@H](O)[C@@H]2[C@@H]3C(=O)N([C@@H](C)c4ccccc4)C(=O)[C@@H]3CC[C@H]12 | 0.342
CCOC(=O)[C@H](Cc1ccccc1)NC(=O)CCC1CC(OC(=O)NCc2ccc3c(c2)OCO3)CC2(CCCC(COC(=O)NCc3cccc(C(F)(F)F)c3)O2)O1 (stereo not given in full) | 0.0907
C=CC[C@@H]1C=C[C@H](ON=C(C)CCN2CCc3nc(CC)c(CC)cc3C2)[C@@H](CO)O1 | -0.21
O=C1C2C=CC(C(O)c3ccc([N+](=O)[O-])cc3)N(Nc3ccc([N+](=O)[O-])cc3)C2C(=O)N1c1ccccc1 (stereo not given) | 1.13
CC(C)[C@H](NC(=O)OC(C)(C)C)[C@@H](O)CC(=O)OC(C)(C)C | -0.267
NCCCCCNC(=O)[C@@H]1C[C@@H]2C(=O)N3CCC[C@H]3C(=O)N2[C@@H]1c1cccc(OCCO)c1 | 0.349
COC(=O)CC=C[C@H](C)[C@@H](OCc1ccccc1Br)C(C)C | 0.189
COc1ccc([Si](C)(C)[C@H]2[C@H](CCO)O[C@@]3(C(=O)N(Cc4cccc(NC(=O)[C@H](C)O)c4)c4ccccc43)[C@@H]2C)cc1 | 0.136
CCOC(=O)CCN1C(=O)[C@H]2[C@H]3[C@H](O)C=CC(=O)[C@@H]3CC[C@H]2C1=O | 0.408
CCN1C(=O)[C@H]2[C@H]3[C@H](O)[C@H](O)CC(=NOC[C@@H](C)[C@H](OCc4ccccc4)C(C)C)[C@@H]3CC[C@H]2C1=O | 0.523
CO[C@H]1COC(=O)[C@H](C)COC(=O)CC=C[C@@H](C)[C@H](OC)COC(=O)CC=C[C@@H]1C | -0.0247
C=C(CCCC)C(=O)CC[C@@H](OC(C)=O)c1cccc(OCCO)c1 | -0.565
C[C@H](c1ccccc1)N1C(=O)[C@H]2[C@@H]3C(=CC[C@H]2C1=O)C(=O)[C@H]1O[C@H]1[C@H]3O | 0.134
CC(C)CON=C1C[C@@H](O)[C@@H](O)[C@@H]2[C@@H]3C(=O)N(C[C@@H]4CCCO4)C(=O)[C@@H]3CC[C@H]12 | 0.421
CCOC(=O)C1=CC[C@H]2C(=O)N(CC)C(=O)[C@@H]12 | 0.772
C#CCCCON=C1C[C@@H](O)[C@@H](O)[C@@H]2[C@@H]3C(=O)N(c4cccc(Oc5ccccc5)c4)C(=O)[C@@H]3CC[C@@H]12 | 0.967
CC(CCN1CCc2nc(-c3ccccc3)c(-c3ccccc3)cc2C1)=NOC(C)CN1CCCCc2nc(C)c(C)cc21 (stereo not given) | 0.476
CCOC(=O)[C@H](CC(C)C)NC(=O)CCC1CC(OC(=O)NCc2cccc3ccccc23)CC2(CCCC(COC(=O)NCCc3ccccc3OC)O2)O1 (stereo not given in full) | 0.433
COc1cccc([C@@H]2Oc3ccc(Br)cc3C(=O)[C@H]2O)c1 | 0.783
CS(=O)(=O)CCOC(=O)C1=CC(CCCO)=CC(c2cccs2)N(Cc2cccc(OC(F)(F)F)c2)C=C1C(=O)OCCS(C)(=O)=O (stereo not given) | 0.0557
NC(=O)NCC#Cc1ccc2c(c1)[C@]1(C(=O)N2)[C@H](c2ccc(O)cc2)N2[C@H](c3ccccc3)[C@H](c3ccccc3)OC(=O)[C@H]2[C@@H]1C(=O)N1CCCCCCC1 | 0.122
O=C(CS)NCCCCCNC(=O)[C@H]1C[C@H]2C(=O)N3CCC[C@H]3C(=O)N2[C@H]1c1cccc(OCCO)c1 | 0.564
CO[C@H]1COC(=O)[C@H](C)NC(=O)[C@@H](C)COC(=O)CC=C[C@@H]1C | 0.409
C=CCOC(=O)[C@H]1[C@@H]2C(=O)O[C@@H](c3ccccc3)[C@@H](c3ccccc3)N2[C@@H](c2ccc(OCCOC(=O)[C@H]3C[C@H]4C(=O)N5CCC[C@H]5C(=O)N4[C@H]3c3cccc(OCCO)c3)cc2)[C@]12C(=O)Nc1ccc(I)cc12 | 0.92
CCN1C(=O)[C@H]2[C@H]3[C@H](O)[C@H](O)CC(=NOCC=C(C)CCC=C(C)C)[C@H]3CC[C@H]2C1=O | 0.923
CC(C)[C@@H](OCc1ccccc1)[C@H](C)C=NOC[C@@H](C)[C@H](OCc1ccccc1)C(C)C | 0.31
